Results from PubChem BioAssay (NCATS).
Inconclusive results are not listed. A number with no mark means an inactive call. Activity calls are given as the source filed them. Calls come from the whole dose curve; as a rule, active = well fitted curve in the direction sought with a large enough effect; inconclusive = small, poorly fitted or top-dose-only effect, or another doubt; inactive = no such curve, though single readings can be large; an effect the other way counts as inactive or inconclusive. Non-standard residues stand in square brackets, D forms with d. Residues, ends and D or L forms follow the SMILES beside them. *: point of attachment. Sta = CC(C)C[C@H](N)[C@@H](O)CC(=O)O; Isovaleryl = CC(C)CC(=O)*

molecular target: Protein phosphatase 1D (Homo sapiens) (UniProt O15297); assay: Rhodamine-PBP qHTS Assay for Modulators of WT P53-Induced Phosphatase 1 (WIP1) (AID 1347425); conditions: recombinant WIP1, Rhodamine-PBP phosphate fluorescence, real-time; series mostly up to 57.5 µM; activity change, negative = inhibition: at the top concentration; note: % of control where 0% means no effect
Sequence (O15297 whole entry, looked up): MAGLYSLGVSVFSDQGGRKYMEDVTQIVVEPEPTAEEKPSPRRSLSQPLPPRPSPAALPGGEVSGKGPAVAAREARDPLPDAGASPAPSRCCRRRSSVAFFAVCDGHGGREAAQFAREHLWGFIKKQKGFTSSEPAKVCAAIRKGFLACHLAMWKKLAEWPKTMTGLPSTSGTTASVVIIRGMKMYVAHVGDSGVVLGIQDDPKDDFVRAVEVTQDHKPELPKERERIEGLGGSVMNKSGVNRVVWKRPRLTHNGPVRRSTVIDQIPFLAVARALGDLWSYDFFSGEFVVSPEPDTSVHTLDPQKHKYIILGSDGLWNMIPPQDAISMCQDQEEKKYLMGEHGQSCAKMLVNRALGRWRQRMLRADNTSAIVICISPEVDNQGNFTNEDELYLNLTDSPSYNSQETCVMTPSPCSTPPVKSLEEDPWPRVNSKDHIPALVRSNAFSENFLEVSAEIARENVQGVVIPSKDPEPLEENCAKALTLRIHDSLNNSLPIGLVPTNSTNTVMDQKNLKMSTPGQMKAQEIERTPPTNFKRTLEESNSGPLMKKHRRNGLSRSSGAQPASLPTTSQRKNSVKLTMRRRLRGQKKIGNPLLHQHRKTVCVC
Procedure, shortened: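 5 nM WIP1 + 10 uM Rh-PBP, 50 mM Tris pH 7.5, 30 mM MgCl2, 1 mM TCEP, 0.1 mM EGTA, BSA; cpds pinned, 1 hr RT; + 10 uM phosphopeptide; fluorescence 1-min reads x 11 min; delta = f1 - f0.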

Row | SMILES | activity change, negative = inhibition | outcome
1 | Cc1cc(C2CCCCC2)n(O)c(=O)c1 | 1.54% | –
2 | N=C(N=C(N)N)N1CCOCC1 | -7.49% | –
3 | O=C(NCCO[N+](=O)[O-])c1cccnc1 | 1.39% | –
4 | COC1=C(OC)C(=O)C(CCCCCCCCCCO)=C(C)C1=O | -0.395% | –
5 | Cc1cccc(C)c1OCC(=O)N[C@@H](Cc1ccccc1)[C@@H](O)C[C@H](Cc1ccccc1)NC(=O)[C@H](C(C)C)N1CCCNC1=O | 6.57% | –
6 | N=C(N)c1ccc2cc(OC(=O)c3ccc(N=C(N)N)cc3)ccc2c1 | 6.57% | –
7 | CCCCC(CC)COC(=O)C(C#N)=C(c1ccccc1)c1ccccc1 (stereo not given) | -4.77% | –
8 | CCN(CC)CCOc1ccc(Cc2ccccc2)cc1 | 11.4% | –
9 | CC(C)CC(=O)N[C@H](C(=O)N[C@H](C(=O)N[C@@H](CC(C)C)[C@@H](O)CC(=O)N[C@@H](C)C(=O)N[C@@H](CC(C)C)[C@@H](O)CC(=O)O)C(C)C)C(C)C (Isovaleryl-VV[Sta]A[Sta]-OH) | 15.8% | –
10 | CCCc1cc(=O)[nH]c(=S)[nH]1 | 8.42% | –
11 | CC(C)[C@H](N)C(=O)OCCOCn1cnc2c(=O)[nH]c(N)nc21 | 2.98% | –
12 | CN1CCC(=C2c3ccccc3CCc3sccc32)CC1 | 18.6% | –
13 | Cc1cc2cc3c(C)cc(=O)oc3c(C)c2o1 | -4.25% | –
14 | NC(=O)Cc1cccc(C(=O)c2ccccc2)c1N | -16.5% | –
15 | CCCCCCCCOc1ccccc1C(=O)Nc1ccc(C(=O)OCC[N+](C)(CC)CC)cc1 | 49.1% | –
16 | CC1=C(C(=O)O)N2C(=O)[C@@H](NC(=O)[C@H](N)C3=CCC=CC3)[C@H]2SC1 | -12.6% | –
17 | Cc1cc(=O)oc2cc(O)ccc12 | 4.2% | –
18 | Cc1ncc([N+](=O)[O-])n1CC(C)O (stereo not given) | 3.71% | –
19 | CCCCN(CCCC)CCC(O)c1cc2c(Cl)cc(Cl)cc2c2cc(C(F)(F)F)ccc12 (stereo not given) | 17.4% | –

Row | SMILES | activity change, negative = inhibition | outcome
20 | CCCOc1ccc2nc(NC(=O)OC)[nH]c2c1 | -9.42% | –
21 | O=C(NCC1CCCCN1)c1cc(OCC(F)(F)F)ccc1OCC(F)(F)F (stereo not given) | 2.84% | –
22 | CC(C)c1ccc2oc3nc(N)c(C(=O)O)cc3c(=O)c2c1 | 6.14% | –
23 | Nc1cccc2c1CN(C1CCC(=O)NC1=O)C2=O (stereo not given) | -17.4% | –
24 | O=C(O)c1cc(=O)c2c(OCC(O)COc3cccc4oc(C(=O)O)cc(=O)c34)cccc2o1 | 7.93% | –
25 | CC1=C(C)C(=O)C(C(CCCCCC(=O)O)c2ccccc2)=C(C)C1=O (stereo not given) | -26.1% | –
26 | O=C(NC(Cc1cc(=O)[nH]c2ccccc12)C(=O)O)c1ccc(Cl)cc1 (stereo not given) | -2.47% | –
27 | Nc1ncn([C@H]2C[C@H](O)[C@@H](CO)O2)c(=O)n1 | 8.73% | –
28 | CCOC(=O)c1c(C)n(C)c2ccc(O)cc12 | 6.72% | –
29 | COc1cc2nc(N3CCN(C(=O)C4CCCO4)CC3)nc(N)c2cc1OC (stereo not given) | -13.7% | –
30 | CN(C)C(=O)COC(=O)Cc1ccc(OC(=O)c2ccc(N=C(N)N)cc2)cc1 | 10.1% | –
31 | CCCCc1ccc2nc(NC(=O)OC)[nH]c2c1 | 7.03% | –
32 | NS(=O)(=O)c1cc(C(=O)O)c(NCc2ccco2)cc1Cl | -31.2% | –
33 | Nc1ccc(S(N)(=O)=O)cc1 | 6.07% | –
34 | CC(C)Oc1ccc2c(=O)c(-c3ccccc3)coc2c1 | – | inactive
35 | Cc1ccc(C)c(OCCCC(C)(C)C(=O)O)c1 | -3.86% | –
36 | Cc1c(C(=O)NN2CCCCC2)nn(-c2ccc(Cl)cc2Cl)c1-c1ccc(Cl)cc1 | 20.6% | –
37 | Cc1cccc(CN2CCN(C(c3ccccc3)c3ccc(Cl)cc3)CC2)c1 (stereo not given) | 20.4% | –

test system: not listed separately; assay: Primary qHTS for inhibitors of La Crosse Virus (LACV) - induced cell death in SH-SY5Y cells (AID 1508616); conditions: SH-SY5Y LACV cytopathicity rescue, ATP luminescence, 6 d; series mostly up to 4.29 µM; activity change: at the top concentration;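 note: top concentration of the series differs between compounds; 0% = infected DMSO wells and 100% = uninfected DMSO wells; higher means more rescue of cells from virus-induced death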
Procedure, shortened: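 Protection against LACV-induced cell death is scored in SH-SY5Y cells exposed to compounds and virus (0.01 MOI) for 6 days. Data normalized to virus-infected DMSO wells and virus-free DMSO wells.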

Row | SMILES | activity change | Potency
38 | N=C(N=C(N)N)N1CCOCC1 | -4.79% | –
39 | O=C(NCCO[N+](=O)[O-])c1cccnc1 | -3.34% | –
40 | COC1=C(OC)C(=O)C(CCCCCCCCCCO)=C(C)C1=O | -3.45% | –
41 | Cc1cccc(C)c1OCC(=O)N[C@@H](Cc1ccccc1)[C@@H](O)C[C@H](Cc1ccccc1)NC(=O)[C@H](C(C)C)N1CCCNC1=O | -1.76% | –
42 | N=C(N)c1ccc2cc(OC(=O)c3ccc(N=C(N)N)cc3)ccc2c1 | 26.7% | –
43 | CCCCC(CC)COC(=O)C(C#N)=C(c1ccccc1)c1ccccc1 (stereo not given) | -0.586% | –
44 | CCN(CC)CCOc1ccc(Cc2ccccc2)cc1 | -5.45% | –
45 | CC(C)CC(=O)N[C@H](C(=O)N[C@H](C(=O)N[C@@H](CC(C)C)[C@@H](O)CC(=O)N[C@@H](C)C(=O)N[C@@H](CC(C)C)[C@@H](O)CC(=O)O)C(C)C)C(C)C (Isovaleryl-VV[Sta]A[Sta]-OH) | 0.699% | –
46 | CCCc1cc(=O)[nH]c(=S)[nH]1 | 0.831% | –
47 | CC(C)[C@H](N)C(=O)OCCOCn1cnc2c(=O)[nH]c(N)nc21 | 12.9% | –
48 | CN1CCC(=C2c3ccccc3CCc3sccc32)CC1 | -2.09% | –
49 | Cc1cc2cc3c(C)cc(=O)oc3c(C)c2o1 | 10.7% | –
50 | NC(=O)Cc1cccc(C(=O)c2ccccc2)c1N | 28.4% | –
51 | CCCCCCCCOc1ccccc1C(=O)Nc1ccc(C(=O)OCC[N+](C)(CC)CC)cc1 | 24.6% | –
52 | CC1=C(C(=O)O)N2C(=O)[C@@H](NC(=O)[C@H](N)C3=CCC=CC3)[C@H]2SC1 | 26.4% | –
53 | Cc1cc(=O)oc2cc(O)ccc12 | 41.1% | –
54 | Cc1ncc([N+](=O)[O-])n1CC(C)O (stereo not given) | -1.38% | –

Row | SMILES | activity change | Potency
55 | CCCOc1ccc2nc(NC(=O)OC)[nH]c2c1 | -83.8% | –
56 | O=C(NCC1CCCCN1)c1cc(OCC(F)(F)F)ccc1OCC(F)(F)F (stereo not given) | 18.4% | –
57 | Nc1cccc2c1CN(C1CCC(=O)NC1=O)C2=O (stereo not given) | 8.8% | –
58 | O=C(O)c1cc(=O)c2c(OCC(O)COc3cccc4oc(C(=O)O)cc(=O)c34)cccc2o1 | 21.6% | –
59 | CC1=C(C)C(=O)C(C(CCCCCC(=O)O)c2ccccc2)=C(C)C1=O (stereo not given) | -16.7% | –
60 | O=C(NC(Cc1cc(=O)[nH]c2ccccc12)C(=O)O)c1ccc(Cl)cc1 (stereo not given) | 20% | –
61 | CCOC(=O)c1c(C)n(C)c2ccc(O)cc12 | -6.93% | –
62 | COc1cc2nc(N3CCN(C(=O)C4CCCO4)CC3)nc(N)c2cc1OC (stereo not given) | – | inactive
63 | CN(C)C(=O)COC(=O)Cc1ccc(OC(=O)c2ccc(N=C(N)N)cc2)cc1 | -12.7% | –
64 | CCCCc1ccc2nc(NC(=O)OC)[nH]c2c1 | -83.8% | –
65 | NS(=O)(=O)c1cc(C(=O)O)c(NCc2ccco2)cc1Cl | -0.328% | –
66 | Nc1ccc(S(N)(=O)=O)cc1 | 15.5% | –
67 | CC(C)Oc1ccc2c(=O)c(-c3ccccc3)coc2c1 | – | inactive
68 | Cc1ccc(C)c(OCCCC(C)(C)C(=O)O)c1 | -4.93% | –
69 | Cc1c(C(=O)NN2CCCCC2)nn(-c2ccc(Cl)cc2Cl)c1-c1ccc(Cl)cc1 | -5.99% | –
70 | Cc1cccc(CN2CCN(C(c3ccccc3)c3ccc(Cl)cc3)CC2)c1 (stereo not given) | -3.44% | –
